{"source": "PubChem BioAssay AID1063", "about": "(University of Pittsburgh Molecular Library Screening Center, 2008)", "note": "About 18,000 (9%) of roughly 200,000 compounds were called active. No stated cut-off is given here; in the data, active means inhibition above about 50%; inactive means the rest. The full list was thinned out, with actives kept by preference.", "data": [{"assay": "antileishmanial activity against promastigotes – primary screen (AID 1063);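 further: promastigotes grown with compound for 44 hours at 28 °C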", "conditions": "Leishmania major promastigotes, resazurin fluorescence viability; at 10 µM; stronger effect = higher value", "values": [{"smiles": "CC(C(=O)N=Nc1c(O)n(C)c2ccc(Br)cc12)n1cnc2ccccc2c1=O", "note": "(stereo not drawn)", "inhibition": "7.13% (inactive)"}, {"smiles": "CCN(CCCNC(=O)CSc1cc(=O)n(C)c2cc(Cl)ccc12)Cc1ccccc1", "inhibition": "20.1% (inactive)"}, {"smiles": "CN(C)C(=O)c1nc2ccc(Cl)cn2c1CN1CCN(c2ncccn2)CC1", "inhibition": "7.72% (inactive)"}, {"smiles": "CC(=O)c1ccc(NC(=O)C(C)N(C)CC(=O)Nc2ccccc2Cl)cc1", "note": "(stereo not drawn)", "inhibition": "12.8% (inactive)"}, {"smiles": "CCC(=O)OCCNc1nc(-c2ccccc2)nc2ccccc12", "inhibition": "88.4% (active)"}, {"smiles": "Cc1ccccc1Nc1nc(N)nc(CSc2nnc3ccccn23)n1", "inhibition": "-7.89% (inactive)"}, {"smiles": "COc1ccc(CCNC(=O)Cn2c(=O)n(CC3CCCO3)c(=O)c3ccccc32)cc1OC", "note": "(stereo not drawn)", "inhibition": "-4.82% (inactive)"}, {"smiles": "CN(c1ccccc1)S(=O)(=O)c1ccc(Cl)c(C(=O)NCCc2c[nH]c3ccccc23)c1", "inhibition": "95.2% (active)"}, {"smiles": "COC(=O)c1ccc(Cc2ccccc2)o1", "inhibition": "-4.65% (inactive)"}, {"smiles": "O=C(Nc1ccc(F)cc1)N1CCN(c2ccc(F)cc2)CC1", "inhibition": "-0.19% (inactive)"}, {"smiles": "CCN(CC)CCOC(=O)c1ccc(NC(=O)CNC(=O)c2ccccc2)cc1", "inhibition": "-0.48% (inactive)"}, {"smiles": "CC1COc2ccccc2N1C(=O)c1cccnc1Cl", "note": "(stereo not drawn)", "inhibition": "-4% (inactive)"}, {"smiles": "Cc1cccc(NC(=O)Nc2ccc3c(c2)OCO3)n1", "inhibition": "-1.54% (inactive)"}, {"smiles": "COc1ccc2ccccc2c1CNc1nnnn1C", "inhibition": "1.31% (inactive)"}, {"smiles": "CCCCN(C)CCC(=O)Nc1ccc(Cl)cc1", "inhibition": "63.4% (active)"}, {"smiles": "O=C(Cc1ccccc1)N1CCN(S(=O)(=O)c2ccc([N+](=O)[O-])cc2)CC1", "inhibition": "5.24% (inactive)"}, {"smiles": "COC(=O)c1cccc(N(C(=O)c2ccco2)C(C(=O)NC2CCCC2)c2ccco2)c1", "note": "(stereo not drawn)", "inhibition": "51.8% (active)"}, {"smiles": "COC(=O)C(NS(=O)(=O)c1ccc(F)cc1)c1ccccc1", "note": "(stereo not drawn)", "inhibition": "-1.84% (inactive)"}, {"smiles": "O=C1c2ccccc2C2=Nc3ccccc3SC(c3ccccc3F)C12", "note": "(stereo not drawn)", "inhibition": "98.3% (active)"}, {"smiles": "COc1ccc(-c2cc(-c3ccc(N)cc3)nc(N)c2C#N)cc1OC", "inhibition": "-6.13% (inactive)"}, {"smiles": "COc1cccc(-n2nc(C(=O)N3CCN(Cc4ccccc4)CC3)c3ccccc3c2=O)c1", "inhibition": "-6.17% (inactive)"}, {"smiles": "Cc1ccc(NC(=S)N(CCCN2CCCC2)Cc2cccn2Cc2ccc(Cl)cc2)cc1", "inhibition": "99.7% (active)"}, {"smiles": "Cc1cc(-c2n[nH]c(=S)n2/N=C/C(Br)=C/c2ccccc2)n[nH]1", "inhibition": "88.5% (active)"}, {"smiles": "O=C(NCCCN1CCOCC1)c1cc(-c2ccc(Cl)cc2)on1", "inhibition": "59.5% (active)"}, {"smiles": "CCOC(=O)c1[nH]cnc1C(=O)Nc1ccccc1C", "inhibition": "4.69% (inactive)"}, {"smiles": "COc1ccc(C(=O)Nc2ccc(NC(=O)C(C)C)nc2)cc1", "inhibition": "25.1% (inactive)"}, {"smiles": "COCCCNc1nc2c(-c3cccc(C(F)(F)F)c3)nnn2c2ccccc12", "inhibition": "0.99% (inactive)"}, {"smiles": "COC(=O)c1ccc(NCC(=O)N2CCCCCC2)cc1", "inhibition": "-4.15% (inactive)"}, {"smiles": "CCCCOc1ccc(C(=O)NN2CCN(C)CC2)cc1", "inhibition": "-6.12% (inactive)"}, {"smiles": "CCOc1ccc(-n2c(SCC(=O)NC3CCS(=O)(=O)C3)nnc2-c2cccnc2)cc1", "note": "(stereo not drawn)", "inhibition": "-3.53% (inactive)"}, {"smiles": "S=C(NCc1ccc(Cl)cc1)NC12CC3CC(CC(C3)C1)C2", "inhibition": "36.3% (inactive)"}, {"smiles": "Cc1ccc(NC(=S)N(CCN(C)C)Cc2cccs2)cc1C", "inhibition": "23.8% (inactive)"}, {"smiles": "COc1cc(NC(=S)NCCSc2ccc(C)cc2)cc(OC)c1", "inhibition": "7.14% (inactive)"}, {"smiles": "CC1=CC=CN2C1=NC(=O)CC2(C)C(=O)N(CC(=O)NC1CCCC1)c1ccccc1C", "note": "(stereo not drawn)", "inhibition": "2.29% (inactive)"}, {"smiles": "CC(C)OCCCNC(=S)N1CCC(C(=O)c2ccc3c(c2)OCCO3)CC1", "inhibition": "-1.34% (inactive)"}, {"smiles": "Brc1ccc(C2CC(c3ccccc3)=Nc3ccccc3N2)cc1", "note": "(stereo not drawn)", "inhibition": "27.2% (inactive)"}, {"smiles": "Cc1ccc(-c2ccc(/C=N/NC(=O)CN3CCOCC3)o2)cc1[N+](=O)[O-]", "inhibition": "96.8% (active)"}, {"smiles": "Cc1nn(-c2ccccc2)c(Cl)c1C(=O)Nc1ccccc1", "inhibition": "1.56% (inactive)"}, {"smiles": "COCC(C)NC(=O)CSc1nc2nn(-c3ccccc3)c(=O)c-2c2n1CCCCC2", "note": "(stereo not drawn)", "inhibition": "34.5% (inactive)"}, {"smiles": "Cc1ccc(-n2ncc3c(=O)n(-c4ccc(C)c(C)c4)c(-c4ccco4)nc32)cc1", "inhibition": "51.5% (active)"}, {"smiles": "O=C(NCc1ccccc1Cl)C1CCCO1", "note": "(stereo not drawn)", "inhibition": "-3.01% (inactive)"}, {"smiles": "N#C/C(=C/c1ccc(N2CCCCC2)o1)C(=O)NCCc1c[nH]c2ccccc12", "inhibition": "0.13% (inactive)"}, {"smiles": "COc1ccccc1C(c1nnnn1CC1CCCO1)N1CCN(c2ccccc2)CC1", "note": "(stereo not drawn)", "inhibition": "6.1% (inactive)"}, {"smiles": "Cc1cc(NC(=O)CN2C(=O)NC(C)(CCc3ccccc3)C2=O)no1", "note": "(stereo not drawn)", "inhibition": "2.34% (inactive)"}, {"smiles": "CCCn1c(=S)[nH]c2ccc(C(F)(F)F)cc21", "inhibition": "-2.71% (inactive)"}, {"smiles": "CC(NC(=O)c1cc(-c2ccccc2)on1)c1ccccc1", "note": "(stereo not drawn)", "inhibition": "-7.18% (inactive)"}, {"smiles": "CCOC(=O)c1cnc(-n2nc(C)cc2C)nc1Nc1cccc(C(C)=O)c1", "inhibition": "4.22% (inactive)"}, {"smiles": "O=C(CCSc1ccccc1)N1CCN(c2ccccc2F)CC1", "inhibition": "-5.13% (inactive)"}, {"smiles": "Oc1cccc2ccc(/C=C/c3ccc(Br)s3)nc12", "inhibition": "-3.7% (inactive)"}, {"smiles": "CC(=O)NC(=S)NNC(=O)c1ccc(Br)cc1", "inhibition": "-4.54% (inactive)"}, {"smiles": "Cc1cc(C)cc(NC(=O)COC(=O)c2cc(C)oc2C)c1", "inhibition": "-1.77% (inactive)"}, {"smiles": "O=C(O)c1ccc(/C=N/NC(=S)NCc2ccccc2)cc1", "inhibition": "-3.57% (inactive)"}, {"smiles": "CCN(C(=O)c1ccc(Br)cc1)c1ccccc1", "inhibition": "3.92% (inactive)"}, {"smiles": "O=C(NC(=S)Nc1cccc(-c2ccc(CO)o2)c1)c1cccs1", "inhibition": "-1.96% (inactive)"}, {"smiles": "Cc1ccc(Nc2nc(CSc3nnnn3-c3ccccc3)cc(=O)[nH]2)cc1", "inhibition": "97.7% (active)"}, {"smiles": "CC(C)=CCN1CCN(Cc2ccc(Oc3ncccn3)cc2)CC1CCO", "note": "(stereo not drawn)", "inhibition": "-0.29% (inactive)"}, {"smiles": "Cc1cc(C)c(S(=O)(=O)N2CCOCC2)cc1C", "inhibition": "0.43% (inactive)"}, {"smiles": "Cc1cccc(C(=O)Nc2ccc3c(c2)C(=O)N(CC(C)C)C3=O)c1", "inhibition": "-9.76% (inactive)"}]}]}
